# Data published in ChEMBL document CHEMBL1961873, “Compounds: GSK PKIS; Assays: Nanosyn kinase panel” (2012).
# Key:
# [1] = biological target: T1, Serine/threonine-protein kinase TBK1 (Homo sapiens) (UniProt Q9UHD2); conditions: at 1 µM;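 note: values are mean inhibition of TBK1, screened as part of the GSK published kinase inhibitor set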
# T1 sequence (whole entry): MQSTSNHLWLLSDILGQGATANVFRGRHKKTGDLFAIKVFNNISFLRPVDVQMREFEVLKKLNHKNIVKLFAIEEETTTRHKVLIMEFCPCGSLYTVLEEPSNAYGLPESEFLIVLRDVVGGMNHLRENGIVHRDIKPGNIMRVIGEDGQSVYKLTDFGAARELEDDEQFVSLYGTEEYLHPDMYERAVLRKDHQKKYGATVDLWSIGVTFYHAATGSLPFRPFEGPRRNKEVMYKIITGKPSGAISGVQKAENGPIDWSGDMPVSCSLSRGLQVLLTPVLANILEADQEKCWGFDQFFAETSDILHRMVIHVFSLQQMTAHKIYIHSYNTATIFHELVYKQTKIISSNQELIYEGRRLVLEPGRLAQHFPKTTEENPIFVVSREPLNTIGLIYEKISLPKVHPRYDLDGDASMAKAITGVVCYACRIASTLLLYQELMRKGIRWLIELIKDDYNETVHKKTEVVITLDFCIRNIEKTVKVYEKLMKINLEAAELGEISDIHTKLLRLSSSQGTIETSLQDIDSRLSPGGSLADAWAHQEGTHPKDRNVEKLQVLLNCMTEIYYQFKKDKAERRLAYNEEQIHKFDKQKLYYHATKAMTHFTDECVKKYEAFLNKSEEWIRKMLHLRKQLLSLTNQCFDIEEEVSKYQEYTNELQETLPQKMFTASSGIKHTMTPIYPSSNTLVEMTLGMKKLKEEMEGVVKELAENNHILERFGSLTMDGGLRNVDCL
# [2] = biological target: T2, Testis-specific serine/threonine-protein kinase 1 (Homo sapiens) (UniProt Q9BXA7); conditions: at 0.1 µM
# T2 sequence (whole entry): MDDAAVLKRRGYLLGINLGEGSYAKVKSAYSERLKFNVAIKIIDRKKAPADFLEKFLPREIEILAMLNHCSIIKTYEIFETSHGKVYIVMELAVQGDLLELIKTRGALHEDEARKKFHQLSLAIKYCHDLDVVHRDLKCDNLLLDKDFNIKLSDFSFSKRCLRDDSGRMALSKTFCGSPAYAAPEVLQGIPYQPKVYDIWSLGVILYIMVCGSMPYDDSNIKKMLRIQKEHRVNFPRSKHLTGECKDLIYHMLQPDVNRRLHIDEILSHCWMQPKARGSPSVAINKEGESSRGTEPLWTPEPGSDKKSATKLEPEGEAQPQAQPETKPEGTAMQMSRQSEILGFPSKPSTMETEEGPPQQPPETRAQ
# [3] = biological target: T2, Testis-specific serine/threonine-protein kinase 1 (Homo sapiens); conditions: at 1 µM
# [4] = biological target: T3, Testis-specific serine/threonine-protein kinase 2 (Homo sapiens) (UniProt Q96PF2); conditions: at 0.1 µM
# T3 sequence (whole entry): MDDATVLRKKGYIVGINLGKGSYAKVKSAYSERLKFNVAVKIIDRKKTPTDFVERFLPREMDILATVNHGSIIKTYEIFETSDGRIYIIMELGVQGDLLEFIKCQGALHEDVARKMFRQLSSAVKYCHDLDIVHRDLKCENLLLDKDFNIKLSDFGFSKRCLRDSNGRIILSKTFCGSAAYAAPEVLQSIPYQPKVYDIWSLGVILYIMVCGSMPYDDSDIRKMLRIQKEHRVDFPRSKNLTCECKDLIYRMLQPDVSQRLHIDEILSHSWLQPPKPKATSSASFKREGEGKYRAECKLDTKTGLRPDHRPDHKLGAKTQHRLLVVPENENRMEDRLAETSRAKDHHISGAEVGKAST
# [5] = biological target: T3, Testis-specific serine/threonine-protein kinase 2 (Homo sapiens); conditions: at 1 µM
# [6] = biological target: Casein kinase I isoform alpha (Homo sapiens) (UniProt P48729); conditions: at 0.1 µM
# Casein kinase I isoform alpha (Homo sapiens), sequence (P48729 2-337 limits assumed): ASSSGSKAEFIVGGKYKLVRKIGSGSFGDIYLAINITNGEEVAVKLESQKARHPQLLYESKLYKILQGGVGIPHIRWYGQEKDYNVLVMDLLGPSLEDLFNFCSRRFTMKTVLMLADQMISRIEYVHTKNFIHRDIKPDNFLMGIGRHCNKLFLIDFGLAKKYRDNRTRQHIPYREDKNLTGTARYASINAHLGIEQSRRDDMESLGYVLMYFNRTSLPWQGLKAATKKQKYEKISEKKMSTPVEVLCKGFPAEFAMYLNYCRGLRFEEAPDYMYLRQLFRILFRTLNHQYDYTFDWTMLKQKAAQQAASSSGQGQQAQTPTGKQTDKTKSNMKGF
# [7] = biological target: Casein kinase I isoform alpha (Homo sapiens) (UniProt P48729); conditions: at 1 µM
# [8] = biological target: Casein kinase I isoform gamma-1 (Homo sapiens) (UniProt Q9HCP0); conditions: at 0.1 µM
# Casein kinase I isoform gamma-1 (Homo sapiens), sequence (Q9HCP0 whole entry, looked up, canonical isoform): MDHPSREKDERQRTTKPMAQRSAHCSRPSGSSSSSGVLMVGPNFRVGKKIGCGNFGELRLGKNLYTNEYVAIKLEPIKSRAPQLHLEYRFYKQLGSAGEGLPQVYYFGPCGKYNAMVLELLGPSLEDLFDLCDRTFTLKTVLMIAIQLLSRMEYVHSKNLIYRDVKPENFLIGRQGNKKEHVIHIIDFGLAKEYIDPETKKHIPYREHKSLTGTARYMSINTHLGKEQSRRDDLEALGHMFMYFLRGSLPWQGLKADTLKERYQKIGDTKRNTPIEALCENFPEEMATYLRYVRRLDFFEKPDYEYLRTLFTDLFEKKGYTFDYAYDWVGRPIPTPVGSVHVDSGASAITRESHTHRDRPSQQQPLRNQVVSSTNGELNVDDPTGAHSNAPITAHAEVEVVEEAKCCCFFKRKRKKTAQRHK
# [9] = biological target: Casein kinase I isoform gamma-1 (Homo sapiens) (UniProt Q9HCP0); conditions: at 1 µM
# [10] = biological target: Casein kinase I isoform gamma-2 (Homo sapiens) (UniProt P78368); conditions: at 0.1 µM
# Casein kinase I isoform gamma-2 (Homo sapiens), sequence (P78368 whole entry, looked up, canonical isoform): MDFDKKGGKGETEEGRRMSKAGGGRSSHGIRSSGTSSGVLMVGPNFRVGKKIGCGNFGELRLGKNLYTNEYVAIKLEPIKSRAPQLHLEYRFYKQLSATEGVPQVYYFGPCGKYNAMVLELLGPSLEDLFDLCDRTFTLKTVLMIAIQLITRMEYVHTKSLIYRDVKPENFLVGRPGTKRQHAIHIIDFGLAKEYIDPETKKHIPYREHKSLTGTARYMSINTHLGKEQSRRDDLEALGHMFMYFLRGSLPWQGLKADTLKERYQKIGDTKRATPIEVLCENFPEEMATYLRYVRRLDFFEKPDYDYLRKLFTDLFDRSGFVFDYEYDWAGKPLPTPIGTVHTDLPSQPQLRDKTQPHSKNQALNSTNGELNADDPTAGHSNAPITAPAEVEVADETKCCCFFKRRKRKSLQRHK
# [11] = biological target: Casein kinase I isoform gamma-2 (Homo sapiens) (UniProt P78368); conditions: at 1 µM
# [12] = biological target: Casein kinase I isoform gamma-3 (Homo sapiens) (UniProt Q9Y6M4); conditions: at 0.1 µM
# Casein kinase I isoform gamma-3 (Homo sapiens), sequence (Q9Y6M4 whole entry, looked up, canonical isoform): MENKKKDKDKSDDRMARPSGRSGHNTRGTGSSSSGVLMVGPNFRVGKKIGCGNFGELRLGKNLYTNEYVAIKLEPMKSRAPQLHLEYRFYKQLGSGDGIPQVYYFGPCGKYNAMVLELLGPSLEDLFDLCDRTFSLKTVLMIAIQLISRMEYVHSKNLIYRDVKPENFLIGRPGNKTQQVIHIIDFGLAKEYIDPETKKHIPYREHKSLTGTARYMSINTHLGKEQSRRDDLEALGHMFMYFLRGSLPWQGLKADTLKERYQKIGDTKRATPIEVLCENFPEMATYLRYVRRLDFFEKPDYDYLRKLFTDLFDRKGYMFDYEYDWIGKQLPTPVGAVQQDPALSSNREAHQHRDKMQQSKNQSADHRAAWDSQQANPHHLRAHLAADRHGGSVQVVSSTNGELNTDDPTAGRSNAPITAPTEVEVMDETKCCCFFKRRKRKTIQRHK
# [13] = biological target: Casein kinase I isoform gamma-3 (Homo sapiens) (UniProt Q9Y6M4); conditions: at 1 µM
# [14] = biological target: Cyclin-dependent kinase 1 (Homo sapiens) (UniProt P06493); conditions: at 0.1 µM
# Cyclin-dependent kinase 1 (Homo sapiens), sequence (P06493 whole entry, looked up): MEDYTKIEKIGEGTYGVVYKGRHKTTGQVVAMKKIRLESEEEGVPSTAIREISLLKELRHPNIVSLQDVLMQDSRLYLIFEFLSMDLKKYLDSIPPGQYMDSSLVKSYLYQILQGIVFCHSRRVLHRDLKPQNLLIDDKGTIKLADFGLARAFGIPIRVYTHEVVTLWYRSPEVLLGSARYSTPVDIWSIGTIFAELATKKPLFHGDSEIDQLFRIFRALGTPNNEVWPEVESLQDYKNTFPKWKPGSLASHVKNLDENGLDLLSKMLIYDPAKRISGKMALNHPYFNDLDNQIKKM
# [15] = biological target: Cyclin-dependent kinase 1 (Homo sapiens) (UniProt P06493); conditions: at 1 µM
# [16] = biological target: Cyclin-dependent kinase 2 (Homo sapiens) (UniProt P24941); conditions: at 0.1 µM
# [17] = biological target: Cyclin-dependent kinase 2 (Homo sapiens) (UniProt P24941); conditions: at 1 µM
# [18] = biological target: Cyclin-dependent kinase 2 (Homo sapiens) (UniProt P24941); conditions: at 0.1 µM; remark: listed apart in the source
# [19] = biological target: Cyclin-dependent kinase 2 (Homo sapiens) (UniProt P24941); conditions: at 1 µM; remark: listed apart in the source
# [20] = biological target: CDK3/Cyclin E (Homo sapiens) (UniProt P24864+Q00526); conditions: at 0.1 µM;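 note: reported percentages are mean inhibition values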
# CDK3/Cyclin E (Homo sapiens), sequence (P24864 whole entry, looked up): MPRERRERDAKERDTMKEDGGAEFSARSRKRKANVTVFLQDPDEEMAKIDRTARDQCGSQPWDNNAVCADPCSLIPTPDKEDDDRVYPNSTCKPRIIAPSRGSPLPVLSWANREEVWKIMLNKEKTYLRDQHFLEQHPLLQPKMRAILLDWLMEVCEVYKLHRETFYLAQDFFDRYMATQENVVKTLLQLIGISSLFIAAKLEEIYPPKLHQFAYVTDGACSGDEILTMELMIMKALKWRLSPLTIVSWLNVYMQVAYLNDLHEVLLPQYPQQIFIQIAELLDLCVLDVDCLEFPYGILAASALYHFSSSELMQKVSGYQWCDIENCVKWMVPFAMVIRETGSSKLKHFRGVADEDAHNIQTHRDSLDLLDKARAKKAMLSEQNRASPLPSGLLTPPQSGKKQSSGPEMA
# CDK3/Cyclin E (Homo sapiens), sequence (Q00526 whole entry, looked up): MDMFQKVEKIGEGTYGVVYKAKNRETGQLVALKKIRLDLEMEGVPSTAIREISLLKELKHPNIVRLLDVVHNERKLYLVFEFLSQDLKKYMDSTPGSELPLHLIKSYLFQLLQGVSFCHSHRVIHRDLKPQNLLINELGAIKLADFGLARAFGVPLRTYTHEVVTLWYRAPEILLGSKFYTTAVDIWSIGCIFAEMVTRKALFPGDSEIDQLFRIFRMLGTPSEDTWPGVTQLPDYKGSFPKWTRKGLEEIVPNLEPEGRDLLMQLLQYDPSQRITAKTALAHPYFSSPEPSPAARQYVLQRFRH
SMILES,inhibition [1] [%],inhibition [2] [%],inhibition [3] [%],inhibition [4] [%],inhibition [5] [%],inhibition [6] [%],inhibition [7] [%],inhibition [8] [%],inhibition [9] [%],inhibition [10] [%],inhibition [11] [%],inhibition [12] [%],inhibition [13] [%],inhibition [14] [%],inhibition [15] [%],inhibition [16] [%],inhibition [17] [%],inhibition [18] [%],inhibition [19] [%],inhibition [20] [%]
CS(=O)(=O)CCNCc1ccc(-c2ccc3ncnc(Nc4ccc(OCc5cccc(F)c5)c(C(F)(F)F)c4)c3c2)o1,4.04,4.81,5.61,2.88,3.87,1.94,2.33,3.11,4.58,2.69,3.77,2.34,1.71,-0.13,2,5.89,-0.79,1.93,3.21,2.34
O=C1NC(=O)C(c2ccc(Cl)cc2)=C1Nc1ccc(Cl)c(C(=O)O)c1,0.78,-1.77,-3.14,-1.44,-2.14,0.85,-1.03,-1.57,-2.04,-1.56,-1.57,-0.68,-1.39,0.08,1.14,-1.04,-8.99,-0.37,0.53,-0.7
O=C1Nc2ccc(C(=O)c3ccco3)cc2C1=Cc1cc(Cl)c(O)c(Cl)c1,40.7,1.18,3.77,1.82,1.41,-0.89,5.16,2.49,4.24,1.66,5.46,1.18,6.13,2.24,7.36,2.59,19.3,4.71,15.7,0.83
NCc1ccc(-c2nc(-c3ccc(Cl)c(O)c3)c(-c3ccncc3)[nH]2)cc1,1.76,0.52,0.46,-0.98,-1.3,3.06,15.7,0.41,2.73,0.27,2.74,0.3,3.09,1.68,3.12,1.79,0.56,1.58,2.98,0.9
Nc1nc(-c2ccccn2)c(-c2ccc3ncccc3n2)s1,5.59,2.46,2.87,0.45,1.96,2.13,6.1,3.23,12.6,3.14,10.1,4,17.4,0.79,3.13,1.62,1.29,4.08,5.96,2.27
O=C1NC(=O)C(N2CCc3ccccc32)=C1c1ccc(Cl)cc1,5.62,3.65,2.94,1.38,0.39,4.4,5.22,4.48,5.14,2.83,5.08,4.47,3.56,1.77,3.26,-1.05,0.31,5.31,6.11,3.85
CCc1cccc(NC(=O)Nc2ccc(Oc3ccc4nc(NC(=O)OC)[nH]c4c3)cc2)c1,0.79,1.3,1.11,0.77,1.72,2.12,0.76,1.05,0.85,1.08,0.48,0.13,2.93,-1.03,0.5,0.71,1.95,3.03,-0.35,1.01
CCn1c(-c2nonc2N)nc2c(C#CC(C)(C)O)nc(CN3CCCC3)cc21,9.67,0.35,9.75,-1.26,-0.69,-1.27,-0.92,-0.23,0.92,-0.27,0.03,-1.33,0.33,1.45,2,2.04,-0.71,0.5,1.53,2.36
COc1ccc2cc(-c3c(-c4ccncc4)nc(-c4ccc([S+](C)[O-])cc4)n3C)ccc2c1 (stereo not given),3.63,3.26,1.1,-0.32,-0.74,1.18,3.66,3.32,2.97,2,2.6,1.16,3.28,0.99,2.01,1.21,1.86,3.23,3.44,4.02
CN(C)c1cc2c(Nc3ccc4nc(Cc5ccccc5)[nH]c4c3)ncnc2cn1,4.24,5.14,5.29,4.42,3.59,3.65,6.31,4.21,5.5,3.69,5.2,3.73,4.56,-0.43,1.6,2.83,6.58,4.49,5.71,3.16
Cn1cc(C=C2C(=O)Nc3cccnc32)c2ccccc21,10.2,1.87,1.12,-0.65,-0.52,3.21,14.3,2.59,4.56,1.76,3.63,1.67,5.3,4.27,7.4,2.66,3.89,7.44,8.9,10.7
O=C(Nc1n[nH]c2nc(-c3ccco3)c(Br)cc12)C1CC1,4.8,4.63,1.5,-0.36,-1.08,1.36,3.16,3.71,2.78,2.3,2.51,2.64,0.87,0.89,5.15,3.87,28.4,3.75,9.11,3.8
COc1cccc(-n2ncc3c(N/N=C/c4cccc(F)c4)ncnc32)c1,5.66,2.14,2.06,0.63,0.82,2.35,2.18,-1.45,-0.75,-1.9,-0.18,-1.77,0.64,1.44,33,3.77,39.1,0.9,13,4
